# This is part of a sample that, as a whole, favours compounds with a hit. Of some 83,000 tested, about 20% had one in any assay.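 The endpoint reported here, percent growth, reads 100 for growth as untreated, 0 for no net growth and -100 for all cells dead.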 A number with no mark means an inactive call. Calls of active or inactive are those of the source. How the source made its calls: active means growth percent below 10; inactive means the rest.
# Columns and labels:
# Assay in all cases: NCI-60 one-dose screen, 48 h (100 = growth as untreated, 0 = no growth, -100 = all killed)
# Conditions in all cases: 10 µM unless noted
# NCI-H23 lung = system: NCI-H23 lung
# NCI-H226 lung = system: NCI-H226 lung
# NCI-H322M lung = system: NCI-H322M lung
# HOP-62 NSCLC = system: HOP-62 NSCLC
# NCI-H460 lung = system: NCI-H460 lung
# HOP-92 NSCLC = system: HOP-92 NSCLC
# NCI-H522 lung = system: NCI-H522 lung
# A549/ATCC NSCLC = system: A549/ATCC NSCLC
# 786-0 renal = system: 786-0 renal
# COLO 205 colon = system: COLO 205 colon
SMILES,growth (NCI-H23 lung),growth (NCI-H226 lung),growth (NCI-H322M lung),growth (HOP-62 NSCLC),growth (NCI-H460 lung),growth (HOP-92 NSCLC),growth (NCI-H522 lung),growth (A549/ATCC NSCLC),growth (786-0 renal),growth (COLO 205 colon)
COc1cccc(Cc2nn3cc(-c4ccccc4)nc3s2)c1,97.4%,110%,91.8%,95.2%,105%,84.8%,70.3%,94.4%,52%,106%
COc1ccc(C(=S)N2CCN(c3cccc(C)c3)CC2)cc1OC,65.2%,98.4%,99.7%,90.6%,51.8%,81%,22.8%,59.4%,80.6%,80.2%
CCCCC[C@H](O)C/C=C1/C(=O)C=C[C@@H]1C/C=C\CCCC(=O)O,74.6%,83.7%,91.1%,84.1%,66.9%,97.2%,46.3%,81%,83.3%,78%
NC(=O)C1(Nc2ccc(Br)cc2)CCCC1,97.5%,98.9%,107%,103%,110%,110%,92.9%,103%,102%,104%
CN(C)CC#Cc1ccc2ncc(C#N)c(Nc3ccc(F)c(Cl)c3)c2c1,58.2%,60.8%,14.9%,67.8%,50.8%,56.1%,45.3%,51%,49.4%,71.3%
CCN1C(=O)N(CC)C2Nn3c(s/c(=C4\C(=O)N(CC(C)C)c5ccccc54)c3=O)=NC21 (stereo not given),43%,84.1%,64.9%,55.2%,24.5%,81.2%,15.9%,44.6%,35.3%,4.64% (active)
COC(=O)c1ccc2[nH]c(O)c(C(=Nc3ccc(N(C)C(=O)CN4CCN(C)CC4)cc3)c3ccccc3)c2c1,31.1%,19%,76.8%,26.1%,24.9%,59.7%,50.3%,39.4%,1.61% (active),11.4%
O=c1c2cccc(Cl)c2sc2c(NCCCNCCO)nc3ccccc3c12,52.4%,67.7%,44%,39.6%,-86.2% (active),-0.275% (active),49.5%,27.5%,45.6%,-61.4% (active)
CS(=O)(=O)Nc1cc(-c2ccc3ncnc(Nc4cccc(Cl)c4F)c3c2)cnc1Cl,56.6%,49.2%,47.2%,54.7%,41.5%,13.3%,53.8%,67.4%,29.6%,66.3%
CN1CCN(Cc2ccc(NC(=O)c3ccc(C(C)(C)C)c(C#Cc4cnc5cccnn45)c3)cc2C(F)(F)F)CC1,-65.1% (active),48.5%,-29.6% (active),-73.1% (active),-52.7% (active),23.9%,-73.5% (active),-76.8% (active),-85.4% (active),-70.1% (active)
Nc1ccccc1-c1cc2c(c3c1[nH]c1ccccc13)CCCCC2,90.5%,117%,99%,105%,97.2%,105%,84.8%,95.8%,89.3%,101%
Cc1c(C(=O)N[C@@H](Cc2ccccc2)C(=O)C(=O)NCc2ccc(F)cc2)[nH]c2ccccc2c1=O,101%,89%,98.8%,106%,56.9%,94.4%,91.4%,97.3%,102%,-42.1% (active)
CCc1cccc2c1S/C(=C/c1ccc(OC)cc1)C2=O,50.1%,85.7%,86.7%,45.4%,56%,72.2%,42.7%,89%,63.6%,105%
C#Cc1cccc(NC(=O)Nc2ccccc2NC(=O)CCl)c1,-52.2% [8.25 µM] (active),-56.2% [8.25 µM] (active),91% [8.25 µM],-34.8% [8.25 µM] (active),-24.4% [8.25 µM] (active),-30.6% [8.25 µM] (active),-58.6% [8.25 µM] (active),10% [8.25 µM],-63.2% [8.25 µM] (active),-49.3% [8.25 µM] (active)
Cc1cc(O)c(C2=NN(c3ccc(S(N)(=O)=O)cc3)C(/C=C/c3ccccc3)C2)cc1Cl (stereo not given),22.3%,33.7%,57.5%,17.6%,35.3%,29.6%,31.9%,46.6%,7.75% (active),65.2%
Cc1ccc(NC2=C(Cl)C(=O)c3nc(C)ccc3C2=O)cc1,-30.5% (active),38.1%,55.7%,75.2%,9.01% (active),-71% (active),-25.7% (active),54.6%,21.6%,106%
CCCCn1c(=O)c(-c2cc(-c3ccc(Cl)cc3)nc(-c3ccc(Cl)cc3)c2)cc2cc(Cl)ccc21,105%,104%,96%,104%,108%,94.2%,99.3%,101%,106%,109%
NCCOc1ncccc1/C=C1\c2ccccc2-c2ccc(C(F)F)cc21,42.3%,61.8%,98.8%,39.9%,9.8% (active),49.6%,79%,20.9%,56.4%,48.9%
COc1ccc2nc(NC(=O)c3cccnc3Nc3ccc(S(N)(=O)=O)cc3)sc2c1,105%,95.5%,89.8%,109%,98.9%,84.9%,95.5%,93.5%,78.3%,159%
CCOC(=O)Nc1ccc(-c2nc(-c3cccc(OC)c3)c(-c3ccnc(Br)c3)[nH]2)cc1,31.7%,46.4%,45.7%,30.2%,27.2%,42.2%,30.2%,36.9%,9.61% (active),49.2%
Cc1ccc2c(-c3cc(-c4ccccc4)nc(N)c3C#N)cc(=O)oc2c1,102%,95.9%,96.6%,88.3%,101%,92.3%,68.1%,92%,92.2%,108%
Cc1ccc(/C=C2\Oc3ccc(O)c(O)c3C2=O)cc1,36.6%,62.2%,58%,44.8%,43.4%,35.9%,13.6%,73.1%,52.5%,107%
COC1=C(C)C(=O)c2c(c(CCCl)c3n2CCC3OC(C)=O)C1=O (stereo not given),-12% (active),-14.9% (active),-14.8% (active),-22.4% (active),-14.3% (active),56.4%,-56.9% (active),1.27% (active),-32.4% (active),-60% (active)
Cc1ncc(C(=O)Nc2ccc(CN3CCN(C)CC3)c(C(F)(F)F)c2)cc1C#Cc1ccc(N)nc1,3.94% (active),-3.96% (active),20.1%,18.7%,-60.3% (active),-15.9% (active),-8.12% (active),11.3%,-48.8% (active),5.35% (active)
CCS(=O)(=O)c1ncnc2nc[nH]c12,111%,94.2%,106%,93.5%,105%,77.1%,65.4%,89.4%,95%,102%
Cc1ccc(C(=O)NCCNc2nccc(-c3c(-c4cccc(F)c4)nc4sccn34)n2)cc1,70.5%,36.4%,64.8%,86.1%,34.8%,74.8%,72.2%,31.2%,60.8%,27.6%
C=CCc1cc(C)ccc1NC(C(=O)NCC(=O)OC)c1ccccc1 (stereo not given),93.7%,95.1%,95.3%,85.5%,116%,103%,96.4%,93%,94.1%,100%
